Source: PubChem BioAssay (NCATS)
Records with an inconclusive call do not appear. Values without a mark were called inactive. Calls follow the shape of the dose curve; as a rule, active = well fitted cell-killing curve with a large enough effect; inconclusive = small, poorly fitted or top-dose-only effect, or effect the other way; inactive = flat fitted curve, though single readings scatter.

Test system: JEG-3
Assay: Primary qHTS to identify gynecologic anti-cancer compounds using libraries of approved drugs and bioactive compounds (AID 1345084); also: nearly all actives have a fitted effect of over 55% in size
Conditions: Gynecologic cancer cell panel viability, ATPlite luminescence, 48 h; series mostly up to 57.5 µM; activity change, negative = cytotoxicity: at the top concentration
How it was run: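 Cell viability after 48 h drug treatment, ATPlite luminescence readout; five doses.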
% is scaled to controls: 0 for no effect and ±100 for the full control effect.

| SMILES | activity change, negative = cytotoxicity |
| --- | --- |
| CC(C)=CCC/C(C)=C/CO[C@@H]1O[C@H](CO[C@@H]2O[C@@H](CO)[C@H](O)[C@H]2O)[C@@H](O)[C@H](O)[C@H]1O | 2.65% [at 25.3 µM] |
| O=C(c1ccc(Cl)c([N+](=O)[O-])c1)N1CCN(c2ccccc2F)CC1 | -1.69% |
| COc1cc(O)c2c(c1Cl)CC(C)OC2=O (stereo not given) | 0.88% |
| CCCCNc1nc(N)c2[nH]c(=O)n(Cc3ccc(OCCN(C)C)nc3)c2n1 | -6.71% |
| CC(O)C(=O)/C=C/C=C/C(=O)OC1C=C2COC(=O)C2(O)C2(C)CCCC(C)(C)C12 (stereo not given) | -3.49% [at 25.3 µM] |
| CC1(C)CC[C@]2(C(=O)O)CC[C@]3(C)C(=CCC4[C@@]5(C)CC[C@H](O[C@@H]6O[C@H](C(=O)O)[C@@H](O)[C@H](O[C@@H]7O[C@H](CO)[C@H](O)[C@H](O)[C@H]7O)[C@H]6O[C@@H]6O[C@H](CO)[C@@H](O)[C@H](O)[C@H]6O)C(C)(C)C5CC[C@]43C)[C@@H]2C1 (stereo not given in full) | 4.16% [at 6.55 µM] |
| CC(=O)OC(C)(C)/C=C/C(=O)[C@](C)(O)C1[C@H](O)C[C@@]2(C)[C@@H]3CC=C4[C@@H](C[C@H](O[C@@H]5O[C@H](CO)[C@@H](O)[C@H](O)[C@H]5O)C(=O)C4(C)C)[C@]3(C)C(=O)C[C@]12C (stereo not given in full) | -3.99% [at 25.3 µM] |
| CC1=CC(=O)CC(C)(C)[C@@]1(O)/C=C/C(C)O[C@@H]1O[C@H](CO)[C@@H](O)[C@H](O)[C@H]1O (stereo not given in full) | 2.8% [at 25.3 µM] |
| CC(C)C1NC(=O)C(CC2(O)c3ccccc3N3C(=O)C(Cc4ccccc4)NC32)NC1=O (stereo not given) | 18.8% [at 25.3 µM] |
| OC[C@@]1(O)CO[C@H](OC[C@H]2O[C@@H](OC(CCCCc3ccc(O)cc3)CCc3ccc(O)cc3)[C@H](O[C@H]3OC[C@](O)(CO)[C@H]3O)[C@@H](O)[C@@H]2O)[C@@H]1O (stereo not given in full) | 14.3% [at 25.3 µM] |
| COC(=O)c1c(CC=C(C)C)c(OC2OC(CO)C(O)C(O)C2O)c2ccccc2c1OC1OC(CO)C(O)C(O)C1O (stereo not given) | 4.81% [at 25.3 µM] |
| C[C@]1(O)CC[C@@H]2C(C(=O)O)=CO[C@@H](O[C@@H]3O[C@H](COC(=O)/C=C/c4ccc(O)c(O)c4)[C@@H](O)[C@H](O)[C@H]3O)[C@@H]21 | 1.38% [at 25.3 µM] |
| CC(C)(O)C1CC=C(C(=O)OC[C@H]2O[C@@H](Oc3cc(C(=O)O)cc(O)c3O)[C@H](O)[C@@H](O)[C@@H]2O)CC1 (stereo not given in full) | 5.33% [at 25.3 µM] |
| COc1cc2c(cc1O)CC(O)(CO)C(CO)C2c1ccc(OC2OC(CO)C(O)C(O)C2O)c(OC)c1 (stereo not given) | -3.36% [at 25.3 µM] |
| O=C(O)CC/C=C\C[C@H]1CO[C@@H](c2ccccc2Cl)O[C@H]1c1ccccc1O | -3.79% |
